D1 ag – human D1 receptor agonism | P21728 | HEK293 T-REx D1 cells, calcium flux, agonist mode | activation, % at 2 µM | 1% of 360,000 active | AID 504660; further: 0% is about no effect
Target sequence (P21728 whole entry, looked up): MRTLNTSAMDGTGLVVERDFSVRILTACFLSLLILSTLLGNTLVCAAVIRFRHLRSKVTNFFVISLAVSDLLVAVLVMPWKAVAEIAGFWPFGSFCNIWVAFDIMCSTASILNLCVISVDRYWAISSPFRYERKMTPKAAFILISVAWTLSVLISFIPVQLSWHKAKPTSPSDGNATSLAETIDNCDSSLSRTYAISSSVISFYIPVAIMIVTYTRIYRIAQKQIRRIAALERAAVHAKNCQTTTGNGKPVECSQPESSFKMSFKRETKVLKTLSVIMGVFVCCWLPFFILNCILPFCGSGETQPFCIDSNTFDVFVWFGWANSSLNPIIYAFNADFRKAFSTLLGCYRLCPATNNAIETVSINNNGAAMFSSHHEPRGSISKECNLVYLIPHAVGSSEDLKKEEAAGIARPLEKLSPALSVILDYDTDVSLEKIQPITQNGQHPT
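Tetracycline-induced HEK293 TREx D1 cells, force-coupled to calcium signalling, were dye-loaded with a no-wash calcium kit. Compound was pin-added after a 10 s baseline. Fluorescence was read kinetically at 1 cycle/s for 180 s, with calcium rises flagged as agonism.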
TRHR enhancer – allosteric enhancers of human TRH receptor | 0.66% of 360,000 active | enhancement, % at 2 µM | TRHR cells, fluo-8 calcium fluorescence, EC20 TRH enhancement; in the data active means enhancement above about 30%; further: 0% is about no effect
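TRHR-expressing cells loaded with fluo-8 calcium dye were read kinetically (ex 480/em 530) during compound addition, then stimulated with an EC20 of TRH (10 nM final). Enhancement of the Gq-mediated intracellular calcium response was scored.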
TRHR agonist – agonists of human TRH receptor | TRHR cells, calcium flux fluo-8, FDSS agonist mode | activation, % at 2 µM | 0.18% of 360,000 active; further: 0% is about no effect
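TRHR-expressing cells loaded with fluo-8 calcium dye; 23 nL library compound pin-transferred, kinetic FDSS fluorescence (Ex 480/Em 530) recorded about 180 s for agonist-induced calcium release, before a 10 nM TRH EC20 addition for potentiator mode.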
D1 PAM – human D1 dopamine receptor positive modulation; 0.036% of 360,000 active; AID 504651; HEK293 TREx D1 cells, calcium flux, dopamine EC20 potentiation; P21728; potentiation, % at 10 µM; in the data active means potentiation above about 30%; further: 0% is about no effect
D1 antagonist – antagonists of human D1 dopamine receptor. AID 504652. 3.2% of 360,000 active. activity change, negative = inhibition, % at 10 µM. HEK293 TREx D1 cells, calcium flux, dopamine EC80; active compounds read low. P21728; in the data active means activity change below about -30%; further: on the % scale 0 is the no-effect control and ±100 the full control effect
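Cells carrying a force-coupled, tetracycline-inducible human D1 receptor report calcium flux. Each well gets a 10 s baseline, compound with 180 s monitoring, then an EC80 dopamine stimulus with a second 180 s kinetic read.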
Numbers without * were called inactive; . = not tested or not shown; ! = not confirmed by another sample. Sampled rows, rich in hits. Any-hit rate of the full collection: about 4.6%. Unless noted, no stated cut-off is given here; in the data, active means activation above about 30%; inactive means the rest.

SMILES | D1 ag | TRHR enhancer | TRHR agonist | D1 PAM | D1 antagonist
Cc1cccc(CS(=O)(=O)Cc2ccc(C(=O)NCc3ccc(F)cc3)o2)c1 | 2 | 4 | 0 | -1 | -16
COc1ccc(C(=O)c2sc(Nc3ccccc3)nc2N)cc1OC | 1 | 33* | 0 | -2 | 6
CCc1ccc(C2CC(=O)c3c([nH]c(C(=O)OC4CCCCCC4)c3C)C2)cc1 (configuration not stated) | 3 | 1 | -1 | 1 | -1
Cn1c(NCCCCO)nc2c1c(=O)n(Cc1ccc(Cl)cc1)c(=O)n2C | -2 | 11 | -1 | 2 | -33*
CNC(=O)C1CC(=O)N(Cc2ccc3c(c2)OCO3)C(=Nc2ccc(OC)cc2)S1 (configuration not stated) | 10 | 17 | -1 | -6 | -30*
Cc1ccccc1OCC(=O)Nc1ccc2[nH]c(=O)sc2c1 | 14 | -4 | 0 | -4 | -49*
CCc1nc2ccccc2n1CCCCOc1cccc(C)c1 | 11 | -3 | -2 | 2 | -7
O=C(CNC(=O)c1ccccc1O)N/N=C/c1cc(Br)ccc1OC(=O)/C=C/c1ccco1 | 7 | 15 | 1 | -8 | -33*
CCOc1ccccc1CNC(=O)CCCn1ncn2c(cc3occc32)c1=O | 1 | -4 | 0 | -2 | -40*!
CCOC(=O)c1sc(NC(=O)/C=C/c2ccc(OCC)cc2)c(C(=O)OCC)c1C | 4 | 0 | 0 | -2 | -7
Cc1nn(C)c(C)c1S(=O)(=O)N1CCCC(C(=O)N2CCN(c3ccc(Cl)cc3)CC2)C1 (configuration not stated) | 0 | 8 | 0 | 2 | -7
N/C(=N\OC(=O)c1cccnc1)c1ccc(Cl)cc1Cl | 2 | -2 | 1 | 1 | -33*
Cc1ccc(S(=O)(=O)N(Cc2cccc(C(F)(F)F)c2)C(=O)N2CCN(C)CC2)cc1 | 2 | 3 | 0 | -4 | -7
CCOC(=O)Cc1nnc(NC(=O)C(CC)Sc2nc(C)cc(C)n2)s1 (configuration not stated) | 4 | -2 | 0 | . | -36*
CCn1c(CNc2ccc(OC)cc2)nnc1SCC(=O)N1CCCc2ccccc21 | 0 | -12 | -1 | -4 | -23
CCCNC(=O)NCCC12CC3CC(CC(C3)C1)C2 | 9 | 4 | -1 | -6 | 23
CC(=O)N1CCN(S(=O)(=O)c2cccc(C(=O)OCC(=O)N3CC(=O)Nc4ccccc43)c2)CC1 | -2 | -4 | 0 | -6 | 17
CCOC(=O)Cn1c(=O)n(C2CCCC2)c(=O)c2ccccc21 | 0 | 41* | -1 | 6 | 7
COc1ccccc1NC(=O)C(=O)NCC(c1ccc2c(c1)OCO2)N1CCOCC1 (configuration not stated) | -1 | 1 | 0 | 3 | 4
CCOC(=O)c1ccc(NC(=O)c2nc(S(=O)(=O)Cc3ccccc3)ncc2Cl)cc1 | 1 | -10 | 0 | -8 | -45*
CCOc1ccc(NC(=O)C(=O)NCC(c2cccnc2)N2CCc3ccccc32)cc1 (configuration not stated) | 3 | 3 | 0 | -1 | 2
COc1ccccc1CNc1ncnc2c1nc1n2CCCC1 | 0 | 1 | -1 | -2 | -25
Cc1cc(OCc2cc(C(=O)N3CCN(C)C(=O)[C@@H]3C)no2)cc(C)c1Cl | 23 | 4 | 0 | -7 | -31*
Cc1cccc(C)c1NC(=O)c1nc(SC(C)C)ncc1Cl | 0 | -4 | -2 | 2 | 18
COc1ccc(-c2cc(C(=O)OC3CCOC3=O)c3ccccc3n2)cc1 (configuration not stated) | 2 | 0 | 1 | -5 | -32*
Cc1cc(O)cc2c1C(=O)/C(=C/c1ccco1)O2 | 42* | 0 | -1 | -4 | -6
CCNC(=S)NNC(=O)c1cc(-c2ccc(OCC)cc2)nc2ccccc12 | 8 | -4 | -1 | -6 | -33*
CCOc1ccccc1N(CC(=O)N/N=C(\C)c1cccc(Br)c1)S(C)(=O)=O | -1 | 1 | -2 | 11 | -3
